Laboratory results: PubChem BioAssay AID720597 (Broad Institute, 2013)
Results with a measured potency or affinity are listed apart.

target: NAD-dependent protein deacylase sirtuin-5, mitochondrial (Homo sapiens) (UniProt Q9NXA8); assay: blockers of sirtuin-5 peptide desuccinylation – biochemical, fluorescence imaging, cherry-pick, set 6, dose response (AID 720597); conditions: Purified SirT5, succinyl-peptide-AMC/trypsin fluorescence; series mostly up to 15 µM; activity change, negative = inhibition: at the top concentration;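 note: lower AMC signal can also come from blocking the trypsin step; 0% = median of neutral control wells and -100% = median of positive control wells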
Sequence (Q9NXA8 whole entry, looked up): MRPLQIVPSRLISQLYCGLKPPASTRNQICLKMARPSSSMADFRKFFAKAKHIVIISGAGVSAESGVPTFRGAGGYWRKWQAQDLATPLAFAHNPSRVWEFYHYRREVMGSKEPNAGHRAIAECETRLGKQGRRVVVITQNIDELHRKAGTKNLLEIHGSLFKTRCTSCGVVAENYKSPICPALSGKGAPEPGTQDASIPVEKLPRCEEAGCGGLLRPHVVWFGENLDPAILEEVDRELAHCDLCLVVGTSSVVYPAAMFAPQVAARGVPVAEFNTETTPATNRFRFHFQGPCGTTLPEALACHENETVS

Activity change, negative = inhibition, inactive:
Cc1ccc(-c2ccc3c(c2)O[C@@H](CN(C)Cc2ccccc2)[C@@H](C)CN([C@@H](C)CO)S3(=O)=O)cc1 -12.1%
C[C@@H]1CN([C@@H](C)CO)C(=O)Cc2cc(NC(=O)Nc3ccc(F)cc3)ccc2O[C@H]1CN(C)C -11.8%
C[C@@H]1CN([C@@H](C)CO)C(=O)c2cc(NS(C)(=O)=O)ccc2O[C@@H](C)CCCCO[C@@H]1CN(C)C -18.9%
Cc1cccc(S(=O)(=O)N2CCCCN3[C@H](CO)[C@@H](c4ccc(-c5ccccc5)cc4)[C@H]3C2)c1 -2.19%
C[C@H](CO)N1C[C@H](C)[C@@H](CN(C)C(=O)NC2CCCCC2)Oc2cc(C#Cc3ccc(F)cc3)ccc2S1(=O)=O -9.23%
O=C(N[C@H]1C=C[C@H](CC(=O)N2CCOCC2)O[C@H]1CO)c1ccccn1 7.46%
C[C@@H]1CN([C@@H](C)CO)S(=O)(=O)c2ccc(C#Cc3cccc(F)c3)cc2O[C@@H]1CN(C)S(=O)(=O)c1ccccc1F 3.7%
COCC#Cc1ccc2c(c1)O[C@@H](CN(C)CC1CCCC1)[C@H](C)CN([C@@H](C)CO)S2(=O)=O 15.1%
Cc1noc(C)c1NC(=O)Nc1cccc2c1O[C@H](CN(C)Cc1ccc(Oc3ccccc3)cc1)[C@@H](C)CN([C@@H](C)CO)C2=O 20.2%
C[C@@H]1CN([C@@H](C)CO)C(=O)c2cc(NC(=O)Nc3ccc(F)cc3)ccc2O[C@@H]1CN(C)S(=O)(=O)c1ccc(Cl)cc1 5.11%
